Compound activity (PubChem BioAssay)
TNAP act mid DEA – human TNAP enzyme activators, primary screen, biochemical, luminescent, intermediate phosphate acceptor level; purified TNAP, CDP-star luminescence, 100 mM DEA, 30 min; active compounds read high; scale: 0 levamisole-inhibited, 1 vehicle-only enzyme; activation factor at 20 µM; 64,000 tested, under 10 active; AID 813, 2007;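 active = activation factor of at least 2 at 20 µM, relative to controls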
Target sequence (P05186 whole entry, looked up): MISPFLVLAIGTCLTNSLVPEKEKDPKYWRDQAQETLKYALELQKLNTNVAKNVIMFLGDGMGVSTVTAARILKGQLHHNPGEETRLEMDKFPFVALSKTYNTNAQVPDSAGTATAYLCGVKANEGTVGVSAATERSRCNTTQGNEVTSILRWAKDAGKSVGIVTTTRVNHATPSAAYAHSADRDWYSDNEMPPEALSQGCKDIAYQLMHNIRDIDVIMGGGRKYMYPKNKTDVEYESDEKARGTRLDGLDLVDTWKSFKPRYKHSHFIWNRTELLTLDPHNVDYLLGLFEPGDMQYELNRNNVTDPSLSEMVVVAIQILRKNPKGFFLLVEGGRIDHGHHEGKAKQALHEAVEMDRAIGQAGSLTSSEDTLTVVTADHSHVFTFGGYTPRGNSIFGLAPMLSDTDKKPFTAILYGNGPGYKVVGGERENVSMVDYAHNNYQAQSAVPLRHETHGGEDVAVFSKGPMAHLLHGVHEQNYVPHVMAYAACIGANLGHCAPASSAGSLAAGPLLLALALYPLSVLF
CD11b adhes enh – enhancers of CD11b/CD18 adhesion to fibrinogen, primary screen, K562 cells, luminescence | ATPlite luminescence | actives 0.07% (n = 93,000) | activation, % at 10 µM | Integrin beta-2 (Homo sapiens) + Integrin alpha-M (Homo sapiens), P05107+P11215;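 active = 10 µM primary screen giving 50% or more activity, confirmed by 40% or more on retest at that dose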
Phagocytosis inh – inhibitors of macrophage phagocytosis, primary screen, imaging, J774A.1 cells, IgG beads; J774A.1 macrophage IgG-bead phagocytosis; inhibition, % at 5 µM; actives 0.07% (n = 110,000); AID 1029, 2008;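 active = inhibition above the mean of the plate negative controls plus 5 SD, cut at about 13% in these data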;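 also: phagocytic index as fraction of beads internalized from green versus red external bead signal; plate controls were DMSO negative control for no effect and cytochalasin-D positive control for full effect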
FAK inh – FAK kinase inhibitors, primary screen, biochemical | biochemical FAK kinase activity assay | inhibition, %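 (tested at 7 µM)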 | actives 0.84% (n = 97,000) | AID 727, 2007; in the data active = inhibition above about 19%;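 also: 0% = DMSO and 100% = reference compound high control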
CD11b adhes inh – inhibitors of CD11b/CD18 adhesion to fibrinogen, primary screen, K562 cells, luminescence | Integrin beta-2 (Homo sapiens) + Integrin alpha-M (Homo sapiens), P05107+P11215 | ATPlite luminescence; Mn2+ added to activate the integrin | inhibition, % at 10 µM | actives 0.54% (n = 93,000) | AID 1497, 2009;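 active = primary inhibition of 50% or more at 10 µM, then 40% or more on retest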
* marks the source's active call; other numbers are inactive results; x = not tested or not shown; + = active, no number; [ ] = another dose, or the depositor's remark. Only some compounds are listed: those with a hit (about 0.96% of all), similar ones and a draw of the others.

SMILES	TNAP act mid DEA	CD11b adhes enh	Phagocytosis inh	FAK inh	CD11b adhes inh
O=C(Nc1nnc(C(F)(F)F)s1)C1COc2ccccc2O1 (centres undefined)	x	-5	-2	-3	84*
CCc1nc(C)cn1S(=O)(=O)c1cc(C)c(OC)c(C)c1C	x	3	-1	0	80*
O=C(Nc1ccc(Cc2ccncc2)cc1)c1ccc(S(=O)(=O)N2CCOCC2)cc1	1	-10	x	-2	93*
COC(=O)Nc1ccc(S(=O)(=O)N2c3ccccc3CCC2C)cc1 (centres undefined)	0.9	0	0	x	6
CCC(/C=C1\Sc2ccc(OC)cc2N1CCO)=C\c1sc2ccc(OC)cc2[n+]1CCO	x	x	+[fluoresces]	x	x
COc1ccc(NC(=O)C2CCCN2S(=O)(=O)c2ccc(F)cc2)cc1 (centres undefined)	1	1	0	-2	-16
CSc1nc(-c2ccccc2)nc2[nH]ccc(=O)c12	0.9	x	x	22*	x
COc1ccccc1N1CCN(S(=O)(=O)c2ccc3c4c(cccc24)C(=O)N3C)CC1	0.9	3	x	4	2
COc1ccc(-c2cn3c(C)c(C(=O)N4CCCc5ccccc54)sc3n2)cc1	1	x	x	-3	x
CCc1ccccc1NC(=O)CSc1nc2n[nH]c(C)c2c(=N)n1-c1ccc(OC)cc1	1.1	x	x	x	x
Cc1ccc(Nc2nnc(SCC(=O)Nc3ccc(S(=O)(=O)N4CCOCC4)cc3)s2)cc1	x	-2	4	0	52*
Clc1ccc(CCNc2ncnc3nc[nH]c23)cc1	1.1	-9	0	12	60*
O=S(=O)(CCSc1nc2ccccc2s1)c1nc2ccccc2s1	x	-2	0	0	16
O=C(O)c1cc2ccccc2n1-c1ccccc1	0.9	-3	-2	x	9
c1ccc(CCCNc2ncnc3nc[nH]c23)cc1	1.3	-4	2	x	8
FC(F)(F)c1nc(N2CCCC2)ncc1-c1nnnn1-c1ccc(Cl)cc1	x	-5	x	6	55*
Cc1cc(OCC(=O)Nc2ccncc2)cc(C)c1Br	x	-9	0	-3	84*
Cc1ccc(/C=C/C(=O)C2C(=O)c3ccccc3C2=O)cc1	x	-12	-4	-6	95*
CC1CN(C)C(C)CC1NCc1ccc2c(c1)OCO2 (centres undefined)	0.9	1	0	x	-2
COC(=O)CSc1ncnc2c1cnn2Cc1ccccc1	0.9	-1	0	0	-5
O=C(c1ccc2nc(N3CCOCC3)sc2c1)N1CCCC1	0.8	-2	0	x	4
O=C(CCC1CCCC1)NC1CCCCC1	x	-1	0	0	-45
O=C(Oc1ccc(N(Cc2cccs2)C2=NS(=O)(=O)c3ccccc32)cc1)c1ccccc1F	x	-6	0	1	-1
O=C(CN1C(=O)CCC1=O)Nc1nc(-c2ccccn2)cs1	15*	-1	0	0	-8
CC1CCC(C(C)C)C(OC(=O)Cn2c(-c3ccccc3)[n+](C)c3ccccc32)C1 (centres undefined)	x	-7	4	x	99*
SMILES	TNAP act mid DEA	CD11b adhes enh	Phagocytosis inh	FAK inh	CD11b adhes inh
COc1cc(/C=C/C(=O)OCC(=O)N2CCc3ccccc3C2)ccc1O	x	x	66*[artifact]	x	x
O=C(c1cccc(C(=O)N2CCN(c3ncccn3)CC2)c1)N1CCN(c2ncccn2)CC1	0.9	x	x	0	x
N#CC(c1ccc(F)cc1)c1ccc(C(=O)c2ccc(F)cc2)cc1 (centres undefined)	x	-5	-1	0	87*
COc1ccc(NS(=O)(=O)c2ccc(-n3nnc4ccccc43)c([N+](=O)[O-])c2)cc1	x	0	0	6	7
Cc1sc2ncnc(NCC3COc4ccccc4O3)c2c1C (centres undefined)	x	-9	-10	x	100*
CC(C)c1ccc(-c2nc(N3CCCC3)nc3n[nH]c(N)c23)cc1	0.9	-6	0	x	-12
COc1ccc(-c2[nH]ncc2-c2cnn(-c3ccccc3)c2)c(O)c1	1.1	-5	-1	-1	-8
CCOc1ccc(S(=O)(=O)NCc2ccncc2)cc1	x	-7	0	-2	98*
COc1cc(CN(C)Cc2ccccc2)cc(OC)c1O	x	-10	x	0	87*
COc1cccc(NC(=O)Cn2c(=O)c3c(ncn3Cc3ccccc3)n(Cc3ccccc3)c2=O)c1	x	-4	2	1	11
